CFTR F508del cor: CFTR F508del correction in bronchial cells; CFBE cells, YFP halide quenching; stimulated with forskolin plus potentiator P3; % fluorescence drop versus neutral controls; activity (quench increase), % at 7.58 µM; 350,000 tested, 0.36% active; AID 720511;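 active means mean added fluorescence quench of at least 8% versus neutral control, with both replicates also reaching 8%; inconclusive means only one of the mean or replicate conditions met; inactive means mean below 8% and not both replicates reaching 8%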;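 further: cells transiently co-express mutant CFTR-F508del with the halide-sensitive YFP; corrector assay measuring rescue of mutant channel to the surface after 24 h compound exposure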
PAX8 inh HTS: PAX8 transcriptional activity inhibition. RMG-I TPO-luciferase reporter, SteadyGlo, 24 h. inhibition, % at 12.6 µM. 360,000 tested, 1.2% active. AID 652154;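 active means mean replicate inhibition at least 60% with every replicate also reaching 60%; inconclusive means only one of the two criteria is met; inactive means mean below 60% and not all replicates reaching 60%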;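 further: luciferase light reporting Pax8 driven TPO promoter activity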
EWS-Fli inh: blocks EWS/Fli oncoprotein-driven transcription. A673 NR0B1-luciferase reporter, viability-normalised. inhibition, % at 12.6 µM. 350,000 tested, 0.67% active;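 active means mean inhibition of at least 50% after viability correction, with every replicate also passing that limit; inconclusive means mean reaches 50% but only one of two replicates passes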;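 further: firefly luciferase signal divided by Alamar Blue viability fluorescence both relative to DMSO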
Env fusion inh: inhibitors of HIV Env-mediated cell fusion; HeLa-JRFL Env/CEM21 cell fusion, luciferase; inhibition, % at 12.3 µM; 360,000 tested, 1.1% active;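 active means mean replicate inhibition score of at least 50 and every replicate individually at or above 50; inconclusive means only one of the two criteria met; inactive means mean below 50 and not all replicates reaching 50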
FXN GAA850 act: frataxin GAA850 promoter activation; activation, % at 6 µM; HEK293 lucGAA850 FXN promoter luciferase reporter, 24 h; percent of 10 µM SAHA response; 360,000 tested, 0.56% active;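 active means activation above the average of all compounds screened plus 3 SD, cutoff fixed separately per campaign, cut at about 7.5% in these data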
Each line names hits and unclear results; the compound was inactive in the other large screens; [ ] = dose if it differs, or a comment. Compounds with a hit are over-represented: about 2.5% of the library has one in this group of screens.

COc1ccc(Cn2c(=O)[nH]c3cc(C(=O)N4CCN(c5ccccc5OC)CC4)ccc3c2=O)cc1	none (no result: CFTR F508del cor, PAX8 inh HTS, EWS-Fli inh, Env fusion inh)
COc1cccc(S(=O)(=O)N(C)C[C@H]2Oc3cc(C4=CCCC4)ccc3S(=O)(=O)N([C@H](C)CO)C[C@H]2C)c1	Env fusion inh 95[16.7 µM] (no result: FXN GAA850 act)
N#C[C@@H]1[C@@H](c2ccc(-c3cncnc3)cc2)[C@H](CO)N1C(=O)C1CCOCC1	none (no result: FXN GAA850 act)
COc1cc2c(cc1OC)C(=O)N1[C@H]3c4cc(Cl)ccc4OC[C@@H]3[C@H](c3ccccc3)[C@]1(C)C(=O)N2	EWS-Fli inh 56, Env fusion inh 99
Cc1ccc(S(=O)(=O)Nc2ccc3c(c2)C(=O)N([C@H](C)CO)C[C@@H](C)[C@H](CN(C)Cc2ccc(Cl)c(Cl)c2)OCCCC[C@H](C)O3)cc1	PAX8 inh HTS 96 (no result: FXN GAA850 act)
Cc1cc(Nc2cccc(Br)c2)c2ccccc2n1	Env fusion inh 66.2 (no result: CFTR F508del cor)
COc1ccc(NC(=O)c2cc(S(=O)(=O)N3CCOCC3)ccc2C)cc1S(=O)(=O)N1CCOCC1	CFTR F508del cor 10.3 (no result: PAX8 inh HTS)
COc1ccc(NC(=O)C2CCN(c3cc(-c4ccccc4)nc4ncnn34)CC2)cc1OC	Env fusion inh 60.1 (no result: CFTR F508del cor, PAX8 inh HTS, EWS-Fli inh)
COc1ccccc1C#Cc1ccc([C@H]2[C@@H](C#N)N(C(=O)C3CC3)[C@H]2CO)cc1	PAX8 inh HTS 66 (no result: Env fusion inh, FXN GAA850 act)
C[C@@H]1CN([C@H](C)CO)S(=O)(=O)c2ccc(C#Cc3ccc(F)cc3)cc2O[C@@H]1CN(C)C(=O)NC1CCCCC1	none (no result: FXN GAA850 act)
OC[C@@H]1CN(Cc2ccccc2)C[C@H](n2cnc3c(NCc4ccncc4)ncnc32)O1	Env fusion inh 59
C[C@H](CO)N1C[C@H](C)[C@@H](CN(C)CC2CC2)Oc2c(NC(=O)c3ccc(-c4nccs4)cc3)cccc2C1=O	none (no result: PAX8 inh HTS, FXN GAA850 act)
COc1cccc(NC(=O)N2C[C@H](O)COC[C@@H]3O[C@@H](CC(=O)NCCCN4CCOCC4)CC[C@H]32)c1	none (no result: PAX8 inh HTS, EWS-Fli inh, Env fusion inh, FXN GAA850 act)
CN(C)C(=O)C[C@@H]1CC[C@H]2[C@@H](COC[C@@H](O)CN2S(=O)(=O)c2ccccc2)O1	none (no result: PAX8 inh HTS, EWS-Fli inh, Env fusion inh, FXN GAA850 act)
Cc1noc(C)c1S(=O)(=O)N(C)C[C@@H]1OCCCC[C@H](C)Oc2ccc(NC(=O)C3CCCCC3)cc2C(=O)N([C@H](C)CO)C[C@@H]1C	none (no result: FXN GAA850 act)
CC(Oc1ccccc1Cl)C(=O)Nc1ccc(S(=O)(=O)Nc2nccs2)cc1 (stereo not drawn)	CFTR F508del cor 8.7 (no result: Env fusion inh)
CC(=O)NC(CC(=O)OCC(=O)c1c(N)n(C)c(=O)n(C)c1=O)c1ccccc1 (stereo not drawn)	none
COc1ccc(S(=O)(=O)N(C)C[C@H]2Oc3ncc(C#CC4(O)CCCC4)cc3C(=O)N([C@H](C)CO)C[C@@H]2C)cc1	none (no result: Env fusion inh, FXN GAA850 act)
CO[C@H]1CN(C)C(=O)c2cc(NC(=O)c3ccc4c(c3)OCO4)ccc2OC[C@@H](C)NC[C@H]1C	none (no result: FXN GAA850 act)
O=C(O)[C@]1(S(=O)(=O)c2ccccc2)C[C@@H]2ON=C(c3cccc(Br)c3)[C@@H]2C1	none
C/C=C/c1cccc(-c2nc(C(=O)NCc3ccncc3)cc3c2[C@@H](CCO)N([S@](=O)C(C)(C)C)C3)c1	none (no result: Env fusion inh, FXN GAA850 act)
CCn1c(SCc2c(Cl)cccc2Cl)nc2nc3c(cc2c1=O)CCCC3	none
CCC(C)N(C(=O)COC(=O)c1cc([N+](=O)[O-])ccc1N)C1CCS(=O)(=O)C1 (stereo not drawn)	Env fusion inh 70 (no result: EWS-Fli inh)
O=C(NCc1ccccc1)[C@]1(CCS(=O)(=O)c2ccccc2)N=C(c2ccc(OCCCO)cc2)O[C@@H]1c1ccccc1	none (no result: FXN GAA850 act)
Cc1ccc(/C=C/C(=O)N2CCN(c3cccc(C(F)(F)F)c3)CC2)cc1	PAX8 inh HTS 89 (no result: CFTR F508del cor)
O=C(Nc1ccc(F)cc1)N1CC(=O)N2[C@H](CO)[C@H](c3ccc(Br)cc3)[C@H]2C1	none (no result: Env fusion inh, FXN GAA850 act)
COc1cc([N+](=O)[O-])ccc1NC(=O)Nc1cnccn1	Env fusion inh 57.5 (no result: EWS-Fli inh)
CCOC(=O)N1CCN(c2ncnc3c2[nH]c2ccc(F)cc23)CC1	Env fusion inh 64 (no result: CFTR F508del cor, EWS-Fli inh)
C[C@H](CO)N1C[C@H](C)[C@H](CN(C)C(=O)CN(C)C)Oc2cc(C#Cc3ccc(F)cc3)ccc2S1(=O)=O	EWS-Fli inh 58 (no result: PAX8 inh HTS, FXN GAA850 act)
C[C@@H]1CCCCO[C@H](CN(C)Cc2ccc(C(=O)O)cc2)[C@H](C)CN([C@@H](C)CO)C(=O)c2cc(NS(=O)(=O)c3cn(C)cn3)ccc2O1	none (no result: FXN GAA850 act)
COC(=O)c1cc(OC)c(OC)cc1NC(=S)Nc1cccc(Cl)c1	none (no result: CFTR F508del cor, PAX8 inh HTS, EWS-Fli inh, Env fusion inh)
O=C(c1ccco1)N1N=C(c2ccc(Br)cc2)CC1(O)C(F)(F)F (stereo not drawn)	PAX8 inh HTS 97.0
C[C@H](CO)N1C[C@H](C)[C@@H](CN(C)C(=O)CCCN(C)C)OCCCC[C@H](C)Oc2ccc(NC(=O)c3ccncc3)cc2C1=O	none (no result: FXN GAA850 act)

Source: PubChem BioAssay
